Results filed as inconclusive are left out. Active and inactive are the calls of the source. Unless noted, calls follow the shape of the full dose curve.
Tests used:
[1] = Nuclear factor erythroid 2-related factor 2/antioxidant responsive element (Nrf2/ARE) small molecule agonists: qHTS cell viability counter screen in human keratinocytes (AID 1919968; active = well fitted curve in the direction sought with a large enough effect in the repeat runs; an effect the other way counts as inactive or inconclusive; also: nearly all actives have a fitted effect of over 55% in size)
Procedure, shortened: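 KeratinoSens HaCaT cells, 1,500/well, preincubated 5 h, then exposed to compounds in DMSO for 23 h at 37 C/5% CO2. Viability read as CellTiter-Fluor fluorescence after 1 h, in the same wells as the ARE-luciferase read.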

[2] = Nuclear factor erythroid 2-related factor 2/antioxidant responsive element (Nrf2/ARE) small molecule agonists: luciferase reporter gene qHTS assay in human keratinocytes (AID 1919969); also: nearly all actives have a fitted effect of over 35% in size
[3] = target: Gonadotropin-releasing hormone receptor (Homo sapiens) (UniProt P30968); assay: Human gonadotropin-releasing hormone receptor (GnRHR) small molecule agonists, calcium flux assay in GnRHR-HEK293 cells (AID 1920063); also: nearly all actives have a fitted effect of over 35% in size
Gonadotropin-releasing hormone receptor (Homo sapiens), sequence (P30968 whole entry, looked up): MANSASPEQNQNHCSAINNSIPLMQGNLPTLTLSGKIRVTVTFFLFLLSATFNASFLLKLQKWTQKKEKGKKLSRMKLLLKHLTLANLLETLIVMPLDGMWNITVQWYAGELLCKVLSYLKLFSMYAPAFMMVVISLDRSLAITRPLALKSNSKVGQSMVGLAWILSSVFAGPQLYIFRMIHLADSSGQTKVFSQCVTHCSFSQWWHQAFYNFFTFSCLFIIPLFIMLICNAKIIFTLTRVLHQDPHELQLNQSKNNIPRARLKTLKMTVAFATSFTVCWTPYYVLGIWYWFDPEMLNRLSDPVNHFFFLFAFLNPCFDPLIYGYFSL
Procedure, shortened: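 HEK293 cells stably expressing human GnRHR were dye-loaded for 1 h at 37 C. Compound was added in agonist mode and fluorescence (Ex/Em 480/540) recorded kinetically for 3 min. Fifteen concentrations, triplicates.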

[4] = target: KiSS-1 receptor (Homo sapiens) (UniProt Q969F8); assay: Human kisspeptin (KISS1R) small molecule agonists, calcium flux assay in KISS1R-HEK293 cells (AID 1920064; active = well fitted curve in the direction sought with a large enough effect in the repeat runs; an effect the other way counts as inactive or inconclusive)
KiSS-1 receptor (Homo sapiens), sequence (Q969F8 whole entry, looked up): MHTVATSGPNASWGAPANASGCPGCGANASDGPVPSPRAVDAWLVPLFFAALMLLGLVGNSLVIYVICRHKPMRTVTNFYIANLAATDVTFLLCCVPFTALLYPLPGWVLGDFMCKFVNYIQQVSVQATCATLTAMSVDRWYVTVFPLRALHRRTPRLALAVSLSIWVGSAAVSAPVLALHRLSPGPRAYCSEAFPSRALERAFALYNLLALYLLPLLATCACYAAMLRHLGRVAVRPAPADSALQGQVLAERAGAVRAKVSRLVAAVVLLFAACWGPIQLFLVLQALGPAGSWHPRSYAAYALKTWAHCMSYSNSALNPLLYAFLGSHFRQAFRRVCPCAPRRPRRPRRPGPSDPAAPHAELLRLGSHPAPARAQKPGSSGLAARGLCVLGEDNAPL
Procedure, shortened: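 HEK293 cells stably expressing human KISS1R were loaded with calcium dye for 1 h at 37 C, then given compound; fluorescence (Ex/Em 480/540) was read kinetically for 3 min. Fifteen concentrations, triplicate.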

[5] = G protein-coupled receptor (GPCR) small molecule agonists, calcium flux assay: HEK293 wild type cell line counter screen (AID 1920065)
Procedure, shortened: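 Wild-type HEK293 cells plated 18 h, loaded with calcium dye 1 h at 37 C, then compounds added in agonist mode (ATP as positive control). Kinetic fluorescence Ex/Em 480/540 recorded 3 min at 1 sec intervals; 15 concentrations, triplicate.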

[6] = p53 small molecule agonists, cell-based qHTS assay with human liver microsomes (AID 1963577);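 also: p53 response element beta-lactamase reporter cells with liver microsomes plus NADPH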
Procedure, shortened: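 16 h, 37 C exposure of p53RE-bla cells to compounds with human liver microsomes and NADPH (0.5 mg/mL final each); detection via LiveBLAzer mixture, 2 h dark at room temperature.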

[7] = p53 small molecule agonists, cell-based qHTS assay with rat liver microsomes (AID 1963578)
Procedure, shortened: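 With rat liver microsomes and NADPH present (0.5 mg/mL final each), p53RE-bla cells are treated with compound for 16 h at 37 C. LiveBLAzer detection mixture is then applied for 2 h at room temperature in the dark.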

[8] = p53 small molecule agonists, cell-based qHTS assay with human liver microsomes: qHTS cell viability counter screen (AID 1963579); also: nearly all actives have a fitted effect of over 45% in size
Procedure, shortened: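 In this multiplexed counter screen, the reporter plates were subsequently treated with CellTiter-Glo so that cell viability, reflected by luminescence, could be recorded for p53RE-bla cells dosed 16 h with compounds under microsomal activation (HLM and NADPH).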

[9] = p53 small molecule agonists, cell-based qHTS assay with rat liver microsomes: qHTS cell viability counter screen (AID 1963580); also: nearly all actives have a fitted effect of over 45% in size
Procedure, shortened: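 In HCT-116 cells carrying a p53 response element-bla reporter, compounds were metabolically activated in situ by rat liver microsomes with NADPH over 16 h. Cell ATP content then served as the cytotoxicity measure.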

[10] = p53 small molecule agonists, cell-based qHTS assay: qHTS cell viability counter screen (AID 1963581); also: nearly all actives have a fitted effect of over 45% in size
Procedure, shortened: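 p53RE-bla HCT-116 cells, compounds added 5 h after plating and incubated 16 h at 37 C. Cytotoxicity measured in the same wells as intracellular ATP by CellTiter-Glo luminescence after 30 min at room temperature.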

[11] = p53 small molecule agonists, cell-based qHTS assay (AID 1963582; active = well fitted activation curve with a large enough effect in the signal ratio in the repeat runs, not every such curve was filed as active; the % refers to the signal ratio)
Procedure, shortened: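 p53RE-bla reporter cells, compounds added in DMSO after 5 h plating, incubated 16 h at 37 C. Beta-lactamase read via 2 h room-temperature LiveBLAzer B/G FRET substrate, fluorescence intensity.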

[12] = target: 5-hydroxytryptamine receptor 2A (Homo sapiens) (UniProt P28223); assay: 5-hydroxytryptamine receptor 2A (HTR2A) small molecule antagonists, cell-based qHTS assay (AID 1963586); also: nearly all actives have a fitted effect of over 45% in size
5-hydroxytryptamine receptor 2A (Homo sapiens), sequence (P28223 whole entry, looked up): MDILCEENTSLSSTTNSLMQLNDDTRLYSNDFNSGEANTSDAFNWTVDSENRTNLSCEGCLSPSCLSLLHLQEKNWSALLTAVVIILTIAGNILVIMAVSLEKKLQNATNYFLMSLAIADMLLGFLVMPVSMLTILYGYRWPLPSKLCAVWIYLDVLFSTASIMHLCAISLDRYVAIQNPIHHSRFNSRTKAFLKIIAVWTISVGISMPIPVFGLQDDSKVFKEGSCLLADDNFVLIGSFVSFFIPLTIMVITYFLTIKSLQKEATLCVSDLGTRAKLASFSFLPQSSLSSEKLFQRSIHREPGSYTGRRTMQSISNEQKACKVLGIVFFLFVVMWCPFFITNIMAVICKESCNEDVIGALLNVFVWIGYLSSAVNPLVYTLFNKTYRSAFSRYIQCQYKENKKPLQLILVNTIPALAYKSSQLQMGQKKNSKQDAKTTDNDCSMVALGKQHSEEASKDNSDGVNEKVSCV
Procedure, shortened: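 Antagonist-mode intracellular calcium assay: DOI (4 nM) added after 5 min compound pre-incubation at room temperature to dye-loaded HTR2A-CHO cells. Fluorescence followed for 3 min, sampled every second.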

[13] = target: 5-hydroxytryptamine receptor 2A (Homo sapiens) (UniProt P28223); assay: 5-hydroxytryptamine receptor 2A (HTR2A) small molecule agonists, cell-based qHTS assay (AID 1963587); also: nearly all actives have a fitted effect of over 30% in size
Procedure, shortened: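 HTR2A-CHO cells, plated 18 h at 37 C/5% CO2, dye-loaded 1 h at 37 C; compounds in DMSO added by pin tool (agonist mode). Intracellular calcium flux read as kinetic fluorescence on FDSS over 2 min at 1 s intervals.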

[14] = target: Muscarinic acetylcholine receptor M1 (Homo sapiens) (UniProt P11229); assay: Cholinergic receptor muscarinic 1 (CHRM1) small molecule agonists, cell-based qHTS assay (AID 1963589); also: nearly all actives have a fitted effect of over 35% in size
Muscarinic acetylcholine receptor M1 (Homo sapiens), sequence (P11229 whole entry, looked up): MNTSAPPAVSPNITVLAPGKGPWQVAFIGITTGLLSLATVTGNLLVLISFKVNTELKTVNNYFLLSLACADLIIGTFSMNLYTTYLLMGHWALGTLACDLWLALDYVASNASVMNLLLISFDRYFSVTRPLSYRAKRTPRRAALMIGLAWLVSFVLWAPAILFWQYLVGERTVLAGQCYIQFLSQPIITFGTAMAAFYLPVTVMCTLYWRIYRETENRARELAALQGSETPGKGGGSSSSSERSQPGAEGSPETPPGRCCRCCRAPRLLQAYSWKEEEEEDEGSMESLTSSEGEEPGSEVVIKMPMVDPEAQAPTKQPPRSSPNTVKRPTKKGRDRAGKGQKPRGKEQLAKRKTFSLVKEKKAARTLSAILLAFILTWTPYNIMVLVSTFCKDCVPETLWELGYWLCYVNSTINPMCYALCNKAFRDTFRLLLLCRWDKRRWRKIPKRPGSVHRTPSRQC
Procedure, shortened: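 CHO cells stably expressing human CHRM1 were loaded with calcium dye for 1 h at 37 C, then compound was added in agonist mode. Intracellular calcium fluorescence was followed kinetically at 1 s intervals. Fifteen concentrations were tested in three independent runs.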

[15] = cAMP Responsive Elements (CRE) small molecule agonists, cell-based qHTS assay (AID 1963590)
Procedure, shortened: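 CRE-bla HEK 293T cells, 2,000/well in DMEM with 10% dialyzed FBS and 25 mM HEPES, pre-incubated 18 h at 37 C, then exposed to compound 3 h at 37 C. Beta-lactamase reporter read with LiveBLAzer B/G FRET substrate after 2 h at room temperature.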

[16] = cAMP Responsive Elements (CRE) small molecule antagonists, cell-based qHTS assay (AID 1963591; active = well fitted inhibition curve with a large enough effect in the signal ratio in the repeat runs, not every such curve was filed as active; the % refers to the signal ratio)
Procedure, shortened: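 CRE-bla HEK293T cells plated 18 h, then given compound plus NKH477 at 0.25 uM final for 3 h at 37C. Beta-lactamase reporter read with LiveBLAzer B/G FRET substrate after 2 h at room temperature.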

[17] = target: Beta-2 adrenergic receptor (Homo sapiens) (UniProt P07550); assay: Adrenergic beta2 receptor (ADRB2) small molecule antagonists, cell-based qHTS assay (AID 1963592); also: series mostly up to about 92 µM; nearly all actives have a fitted effect of over 50% in size
Beta-2 adrenergic receptor (Homo sapiens), sequence (P07550 whole entry, looked up): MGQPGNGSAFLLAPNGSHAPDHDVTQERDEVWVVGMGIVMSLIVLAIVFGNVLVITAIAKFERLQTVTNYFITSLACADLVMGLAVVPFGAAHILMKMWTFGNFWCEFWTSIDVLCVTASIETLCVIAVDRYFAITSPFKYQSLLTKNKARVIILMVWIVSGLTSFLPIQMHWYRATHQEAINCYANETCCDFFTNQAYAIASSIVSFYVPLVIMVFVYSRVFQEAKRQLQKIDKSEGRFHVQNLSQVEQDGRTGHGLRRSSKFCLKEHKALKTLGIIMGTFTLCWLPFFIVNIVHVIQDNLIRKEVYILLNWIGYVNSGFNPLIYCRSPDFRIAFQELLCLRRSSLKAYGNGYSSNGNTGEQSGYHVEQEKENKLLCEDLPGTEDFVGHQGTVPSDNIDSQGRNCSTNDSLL
Procedure, shortened: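 Cells (CHO, stable ADRB2 overexpression) incubated 18-20hr at 37C; compounds added from DMSO; agonist mix (1nM isoproterenol, 100uM IBMX, 25uM Ro-20-1724) added; 0.5hr RT; d2-cAMP and anti-cAMP-cryptate added; 1hr RT; 665/615 nm read.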

[18] = target: D(2) dopamine receptor (Homo sapiens) (UniProt P14416); assay: Dopamine D2 receptor (DRD2) small molecule agonists, cell-based qHTS assay (AID 1963594); also: nearly all actives have a fitted effect of over 35% in size
D(2) dopamine receptor (Homo sapiens), sequence (P14416 whole entry, looked up): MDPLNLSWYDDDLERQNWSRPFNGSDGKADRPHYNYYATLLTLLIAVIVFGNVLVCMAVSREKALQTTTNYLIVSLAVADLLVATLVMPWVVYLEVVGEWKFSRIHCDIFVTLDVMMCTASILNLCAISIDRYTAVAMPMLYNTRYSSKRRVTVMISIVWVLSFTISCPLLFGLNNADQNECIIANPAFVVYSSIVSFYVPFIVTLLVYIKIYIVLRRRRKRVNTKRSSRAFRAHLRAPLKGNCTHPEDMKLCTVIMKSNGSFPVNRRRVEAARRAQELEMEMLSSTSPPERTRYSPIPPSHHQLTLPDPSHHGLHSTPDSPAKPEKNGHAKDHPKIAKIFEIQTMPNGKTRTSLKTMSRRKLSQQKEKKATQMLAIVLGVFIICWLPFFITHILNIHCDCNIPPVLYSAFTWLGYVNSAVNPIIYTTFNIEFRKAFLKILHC
Procedure, shortened: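 HEK293 cells stably expressing DRD2 were cultured 24 h at 37 C, then given Ro20-1724 (0.1 mM final) and compounds for 10 min at room temperature. NKH477 (200nM) was then added for 30 min. cAMP was read by HTRF.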

[19] = target: D(2) dopamine receptor (Homo sapiens) (UniProt P14416); assay: Dopamine D2 receptor (DRD2) small molecule antagonists, cell-based qHTS assay (AID 1963595; active = well fitted inhibition curve with a large enough effect in the signal ratio in the repeat runs, with a control signal flat; the % refers to the signal ratio)
Procedure, shortened: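 Human DRD2 antagonist qHTS measuring cAMP by HTRF. The cells are exposed to compound for 10 min, then to NKH477 (200 nM) and quinpirole (12 nM) for 30 min at RT, with Ro20-1724 (0.1 mM) present throughout.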

[20] = target: Muscarinic acetylcholine receptor M1 (Homo sapiens) (UniProt P11229); assay: Cholinergic receptor muscarinic 1 (CHRM1) small molecule antagonists, cell-based qHTS assay (AID 1963588); also: nearly all actives have a fitted effect of over 40% in size
Procedure, shortened: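 CHRM1-CHO calcium-flux assay, antagonist mode. Cells were seeded 18 h, dye-loaded 1 h at 37 C and given compound for 5 min at RT, then acetylcholine was added at 50nM. FDSS fluorescence was read 3 min; 15 concentrations, three runs.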
% is scaled to controls: 0 for no effect and ±100 for the full control effect.

CC(C)(O)CCc1ccccc1
inactive: Potency [1] | Potency [2] | Potency [3] | outcome [4] | outcome [5] | Potency [6] | Potency [7] | Potency [8] | Potency [9] | Potency [10] | Potency [11] | Potency [12] | Potency [13] | Potency [14] | Potency [15] | Potency [16] | Potency [17] | Potency [18] | Potency [19]

CCCCCCOC(=O)CCCCC(=O)OCCCCCC
inactive: Potency [1] | Potency [2] | Potency [3] | outcome [4] | outcome [5] | Potency [6] | Potency [7] | Potency [8] | Potency [9] | Potency [10] | Potency [11] | Potency [12] | Potency [20] | Potency [14] | Potency [15] | Potency [16] | Potency [17] | Potency [18] | Potency [19]

CC(C)(C)C1(CCc2ccc(Cl)cc2)CO1 (configuration not stated)
inactive: Potency [1] | Potency [2] | Potency [3] | outcome [4] | outcome [5] | Potency [6] | Potency [7] | Potency [8] | Potency [9] | Potency [10] | Potency [11] | Potency [12] | Potency [13] | Potency [14] | Potency [15] | Potency [16] | Potency [17] | Potency [18] | Potency [19]

COC(=O)c1ccc(I)cc1S(=O)(=O)NC(=O)Nc1nc(C)nc(OC)n1
inactive: Potency [1] | Potency [2] | Potency [3] | outcome [4] | outcome [5] | Potency [6] | Potency [7] | Potency [8] | Potency [9] | Potency [10] | Potency [11] | Potency [12] | Potency [13] | Potency [14] | Potency [15] | Potency [17] | Potency [18]

CCN(CC)CCOc1ccc(Cc2ccccc2)cc1
inactive: Potency [1] | Potency [2] | Potency [3] | outcome [4] | outcome [5] | Potency [6] | Potency [7] | Potency [8] | Potency [9] | Potency [10] | Potency [11] | Potency [12] | Potency [13] | Potency [14] | Potency [16] | Potency [17] | Potency [18] | Potency [19]

OC[C@H]1O[C@@H](O[C@@H]2[C@@H](CO)O[C@](O)(CO)[C@H]2O)[C@H](O)[C@@H](O)[C@H]1O
inactive: Potency [1] | Potency [2] | Potency [3] | outcome [4] | outcome [5] | Potency [6] | Potency [7] | Potency [8] | Potency [9] | Potency [10] | Potency [11] | Potency [13] | Potency [20] | Potency [14] | Potency [15] | Potency [16] | Potency [17] | Potency [18]

C[C@H]1NCc2cc(-c3ccc4c(=O)c(C(=O)O)cn(C5CC5)c4c3OC(F)F)ccc21
inactive: activity change, negative = cytotoxicity [1] 4.74% [at 19 µM] | activity, positive = activation [2] -0.2% [at 19 µM] | activity change [3] -2.08% [at 11.8 µM, stronger effect = higher value] | activation [4] -1.09% [at 15.8 µM] | activation [5] -0.804% [at 11.8 µM] | activation [6] -4.26% [at 13.5 µM] | activation [7] 0.634% [at 13.6 µM] | activity change, negative = cytotoxicity [8] -4.1% [at 13.5 µM] | activity change, negative = cytotoxicity [9] 2.66% [at 13.5 µM] | activity change, negative = cytotoxicity [10] -9.15% [at 13.5 µM] | activation [11] -3.01% [at 13.5 µM] | activity, negative = inhibition [12] 1.4% [at 12.7 µM] | activity, negative = inhibition [20] 19.5% [at 12.6 µM] | activation [15] -1.76% [at 19 µM] | activity change, negative = inhibition [17] 10.3% [at 19 µM] | activation [18] -2.66% [at 19 µM] | activity change, negative = inhibition [19] -0.31% [at 18.9 µM]
